# In article PMC12136788:
# Positions count from the first letter of the chain named. The full ranking holds about 24,000 sequences; the median of “enrichment r” is about 0.99, and the highest 2% start at about 3.7. This excerpt belongs to a sample that is enriched for the highest values.
# B1: chr13:100200933:100200934:-_ENSMUSG00000052727_ENSMUST00000064762|mus_hu|FALSE|FALSE (ssRNA)
# RNA: GGGAGUUCUACAGUCCGACGAUCAGAGGUGAGUGAGGCAUAUAAGGACAUAUCUCUGGGAGGAGCAACAUCGGAUAGAGUAUCUUCUUGGAGAGGAGAAGCGAUCUGAGAAGGGGUAUGAGCAGAAGAGGUGGACGGGGAGGCCAACAGAGGAUUGAGCAUCA
# B2: chr14:21343058:21343059:-_ENSMUSG00000021816_ENSMUST00000161445|perfect_dup|FALSE|FALSE (ssRNA)
# RNA: GGGAGUUCUACAGUCCGACGAUCUGUAGUUUGACUUUUUCUGUACAUUCUAUAGCCUGCAUCUUGAGCUUCAUGAGCUCUAAUAAUCGAUAACAAAUUAUUGUUUUGCAAAAAUUCACACACUGCUGGAUAGUUAUAAAAAUACAACAGAGGAUUGAGCAUCA
# B3: chr2:216981417:216981418:+_ENSG00000079246_ENST00000392132|hu_hu|hu_hu_hu_mus_True|58_68 (ssRNA)
# RNA: GGGAGUUCUACAGUCCGACGAUCCUGAUACUGGUCCUUGCCAGCAAGGGCAUUAUCAGUGCCAUCUGUACCAAACAGGACUAAAGCAAUCUCAUCUUUGCUCUCCGAAAAUACCUGUCGUUGGACAAACAUAGUCAUCACUUUCAACAGAGGAUUGAGCAUCA
# B4: chr6:40197388:40197389:+_ENSMUSG00000057716_ENSMUST00000061740|mus_mus|mus_mus_mus_hu_False|68_108 (ssRNA)
# RNA: GGGAGUUCUACAGUCCGACGAUCGAGUUGUCAGUUUGGAUUUAUUCCACCUCUGUUUGGGUGCUAGUAAGAUAGAUUGUUAUUUUGGGAUUCAUGGCCUUGAAUAUCAAGAGGGAAAGGAAGAGGAUGGAAAGAGUCAAGAGUCAACAGAGGAUUGAGCAUCA
# B5: 33360611_33360731_3434_3pUTR_ENSMUSG00000024378_ENSMUST00000025236|mouse|control|control (ssRNA)
# RNA: GGGAGUUCUACAGUCCGACGAUCCUAUGGACUGCUAUAAGCCCUUCCCCCAGCCCCAGGUACUUUUGCAAGAGCAGAGAACGCUCUUUCACUACCAUCACCUCCCAGCCUCUGCUGGGAUACUCUGAGUUACACGUAUGGCUUCAACAGAGGAUUGAGCAUCA
# B6: chr7:7679991:7679992:-_ENSG00000106399_ENST00000396682|hu_hu|hu_hu_hu_mus_False|8_8 (ssRNA)
# RNA: GGGAGUUCUACAGUCCGACGAUCUGGGAUGAAUCUUUUCCAGCUUCCCCACGAAGCACACGGGCCGGUCGAUAUACUGUGGUAACAUGCUGGCGUUGACGCGCGCUUUGGGGAGCUGCAUUAUGUCCACCAUGAUUCUGCCGCCAACAGAGGAUUGAGCAUCA
# B7: 142153747_142154939_927_CDS_ENSG00000109445_ENST00000262990|human|control|control (ssRNA)
# RNA: GGGAGUUCUACAGUCCGACGAUCAUAAGCAUCAUACCCAGAAGCUCCAUCUCCCUCUUCACCUCCAGUCUGCCUGCCAAAUUUCAGGGAGCGUGUUGACAUGCUAAGGUCCUUAGUCUCCUGAGUUUCAUGCCCACAUUUAGGCAACAGAGGAUUGAGCAUCA
# B8: chr2:232320318:232320319:-_ENSG00000115053_ENST00000322723|hu_hu|hu_hu_hu_mus_True|28_78 (ssRNA)
# RNA: GGGAGUUCUACAGUCCGACGAUCACUAUUAAAGUCUACAAAACCAAACCCUUUGGAGGACCCAGUUUCCCGAUCAGUGACUAUUCUUGCACGAACAGAGCCCUCAAAUGACUCCUUUAAGGUCUCUUCAGUGGUAUCCUCAGACAACAGAGGAUUGAGCAUCA
# B9: chr13:100518589:100518590:+_ENSG00000125246_ENST00000339105|hu_hu|FALSE|FALSE (ssRNA)
# RNA: GGGAGUUCUACAGUCCGACGAUCUUCUCGUGACUGUCUAAGCAGCCCAGCUCCAUCUCGAAAGUCAAUGUACACCAGAUCUAUGGCUUGGAGACCAAAGGCUUUCGCUAUGACAACAAUCUUUUGCCGGGCGUAGAGAAUAUCCAACAGAGGAUUGAGCAUCA
# B10: chr17:60770872:60770873:+_ENSG00000011028_ENST00000303375|hu_hu|hu_hu_hu_mus_True|58_58 (ssRNA)
# RNA: GGGAGUUCUACAGUCCGACGAUCUCUUUAAAAAAAAAAAAAAAAAGACAAACAAUAAUAGCACAUUUCGAGAAUCAUCAACUACAGUAGAGGGUCCGCUUUGAGUUUUUGUUCACAUCGUCCUGCACUGGGACACGGGGACUGCAACAGAGGAUUGAGCAUCA
# B11: chr17:60770872:60770873:+_ENSG00000011028_ENST00000303375|hu_hu|hu_hu_hu_mus_True|58_88 (ssRNA)
# RNA: B10 RNA with A47U, C48U, A49U, C52A, U55C
# B12: chr17:60770872:60770873:+_ENSG00000011028_ENST00000303375|hu_hu|hu_hu_hu_mus_True|1_58 (ssRNA)
# RNA: B10 RNA with G137A, G138C, G139C, C141G, U142G, G143A
# B13: chr22:38882006:38882007:-_ENSG00000100201_ENST00000396821|hu_hu|FALSE|FALSE (ssRNA)
# RNA: GGGAGUUCUACAGUCCGACGAUCAGGAGGAGGAGGGGGAGGAGGAGGAGGGUAUUGGUAGGCAGUCUGCCCCAUGUAACCUAUCAUAUUGGUAGCUCCCGGAGGCUGUGCAAACUGUUGUGACAUCAGUGGCUGUGGCUGCUGCAACAGAGGAUUGAGCAUCA
# B14: chr10:28872372:28872373:+_ENSG00000095787_ENST00000354911|hu_mus|FALSE|FALSE (ssRNA)
# RNA: GGGAGUUCUACAGUCCGACGAUCUGCAUCUGAAGUUUUGCUUGGAUUAUUGCUUGGAUUAGAAGAAUGUGAAUUUGAACUAUGAAGUGCACUGUGGUUGUGUGAGUUUUCUUGUGGAGAGUAACUGGUCCCACCGUCCCUUUCCAACAGAGGAUUGAGCAUCA
# B15: chr19:8913615:8913616:-_ENSMUSG00000071658_ENSMUST00000096259|mus_hu|mus_mus_mus_hu_False|18_108 (ssRNA)
# RNA: GGGAGUUCUACAGUCCGACGAUCAGGGGGGCACCAACUUCUGCCUGAAAUGGGUGCCCCACCCAGUAGGGAGUUGCAGCUGAAAGUAUCUGAUGCAGAAGCAGUGACUAUACGAAAGGUCACUAGAGGGGAGGGCCAGGCCAGCAACAGAGGAUUGAGCAUCA
# B16: 49433355_49433581_8031_CDS_ENSG00000167548_ENST00000301067|human|control|control (ssRNA)
# RNA: GGGAGUUCUACAGUCCGACGAUCGCGCUGGAUCUGCUGCCGAAUCAGCAGCUCUCGUAGUCGCUGGCGCUGCCGUUGCUUCUCCAGCUCUGUUUGGCUAAGGCCGGACAUGCCUGGGUCCUGGGUACCUGGGAGUUCAGCUGUCAACAGAGGAUUGAGCAUCA
# B17: chr15:11317090:11317091:-_ENSMUSG00000022241_ENSMUST00000022849|mus_mus|FALSE|FALSE (ssRNA)
# RNA: GGGAGUUCUACAGUCCGACGAUCUUCUGUGAGGAUGGCAAUCAUUCUUUCCACCGACCCCAGGAUGGCUCUGUGAACAAUCACUGGCCUUUUCUUAUCAUCGCCAUCGUGGCUGACGUAAGUAAGGUUAAACCUGAUGGGCAACAACAGAGGAUUGAGCAUCA
# B18: chr7:66561770:66561771:+_ENSMUSG00000025326_ENSMUST00000107537|mus_mus|motif|central (ssRNA)
# RNA: GGGAGUUCUACAGUCCGACGAUCUUAGCAUUACAGUAAAUAAGAGCUCUGUCUCAACUACUACAAGAAAGAAAAUAAUCCGGAGACAUCCUUUUCCCCUUCCAAUGAUUUGAAAGCUACCAUUAUCCCCUGCCAAUUAAAAUCCAACAGAGGAUUGAGCAUCA
# B19: chr20:57609950:57609951:-_ENSG00000101166_ENST00000355937|hu_mus|FALSE|FALSE (ssRNA)
# RNA: GGGAGUUCUACAGUCCGACGAUCGAUCUUUUGUUUAGAUCAAAAGUCACAGCCUUACCCCACCUCAUUAAAAAAAAAGAUCUACCUAAAAUAAUUGUGUCUUUUAAAUAACAAAUAAUAUGAUGCCAGCUUGAGAGUCCUGGACAACAGAGGAUUGAGCAUCA
# B20: chr4:87735950:87735951:+_ENSG00000163629_ENST00000511467|hu_hu|motif|central (ssRNA)
# RNA: GGGAGUUCUACAGUCCGACGAUCCUCACCAUGUCCUUGUAACAAUGUCUGCUAUCAUCAAAUGCUGCCUUUAAUCAUCCCGGAGAUCUGCAUUGUUUGGUUAGUGUUAAAAUUUUGUAAAUAAUUAUCAUAGGUUAAAGUAGCCAACAGAGGAUUGAGCAUCA
# B21: chr19:60011576:60011577:-_ENSMUSG00000040022_ENSMUST00000171986|mus_hu|FALSE|FALSE (ssRNA)
# RNA: GGGAGUUCUACAGUCCGACGAUCUUUUGCUGUAAAUGGAUUGGUUGACUCAUAAUCAAAAUAGUCCUGGCGAUUUUCACUAAAUGCAUUAGGUGAUUUCAAGUCACAAGGGCUAUCAGAUCCCCCAUUGUUAAGUUUAUCAGACAACAGAGGAUUGAGCAUCA
# B22: chr4:87735950:87735951:+_ENSG00000163629_ENST00000511467|hu_hu|FALSE|FALSE (ssRNA)
# RNA: B20 RNA with G81U, G82A
# B23: 133533018_133533138_1595_3pUTR_ENSG00000113575_ENST00000481195|human|control|control (ssRNA)
# RNA: GGGAGUUCUACAGUCCGACGAUCUAGAAGGGAGGCCUUGGUAAUUAUUUUUAAAAAUGUUCAUUAAGCUCCAAUGAUUGUUUGCUGCUAUCCUUAUCUACAGUCAUGCUGAGUAAAGCUAUAGCUAAAUGGAAGUUAAAUUGUCAACAGAGGAUUGAGCAUCA
# Biological target: T1, UNK ZnF1-3 (human, UniProt Q9C0B0 31-174)
# T1 sequence: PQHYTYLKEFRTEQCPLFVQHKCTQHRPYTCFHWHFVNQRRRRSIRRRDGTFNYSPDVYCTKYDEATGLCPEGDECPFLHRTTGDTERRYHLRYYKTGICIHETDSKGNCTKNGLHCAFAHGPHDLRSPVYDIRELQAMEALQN
# Test: nsRBNS (natural sequence RNA bind-n-seq); RBNS binding buffer (assumed for nsRBNS): 25 mM Tris pH 7.5, 150 mM KCl, 3 mM MgCl2, 0.01% Triton X-100, 500 ug/ml BSA, 20 U/ml SUPERase-In, 4 C; UNK is unkempt and MSI1 is Musashi-1; names of the RNAs are library labels; protein concentration not given here; high values mean tight binding
row,Binder,binding signal [enrichment R]
1,B1,3.67
2,B2,1.03
3,B3,0.678
4,B4,2.09
5,B5,0.77
6,B6,0.487
7,B7,1.39
8,B8,0.596
9,B9,0.61
10,B10,4.08
11,B11,4.59
12,B12,3.08
13,B13,1.56
14,B14,1.04
15,B15,0.986
16,B16,0.484
17,B17,1.43
18,B18,1.63
19,B19,2.8
20,B20,5.3
21,B21,0.505
22,B22,3.93
23,B23,1.37
